Test systems include T-47D breast; BT-549 breast; MDA-MB-435 melanoma; SW-620 colon; MCF7 breast; HCT-116 colon; KM12 colon; HCC-2998 colon.
Holding throughout (experiment): NCI-60 one-dose screen, 48 h (100 = growth as untreated, 0 = no growth, -100 = all killed)
Conditions in all cases: 10 µM

In PubChem BioAssay (NCI) one finds growth data, which are given here for 17 molecules.

Compounds without any hit were thinned out: in the full panel of roughly 83,000, 20% have a hit.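 Cells were grown in 96-well plates and exposed to the test compound at a single concentration for 48 hours; results are reported as percent growth, with values below 10 considered active.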 Unmarked numbers belong to inactive results. Active and inactive are the calls of the source.

Take `CCOC(=O)CN(c1sc(C)c(C)c1C(=O)OCC)S(=O)(=O)c1ccc(C)cc1`: the growth with T-47D breast was 88.5%; with BT-549 breast, 102%; with MDA-MB-435 melanoma, 102%; in the assay with SW-620 colon, 100%; with MCF7 breast, 100%; in the assay on HCT-116 colon it was 95.5%. Besides, in the assay on KM12 colon, the growth was 96%.
For `Cc1ccc(C2=NN(c3ccc(S(C)(=O)=O)cc3)C(=O)CC2)cc1`, the growth in the assay with T-47D breast is 32.7%; with BT-549 breast, 11.3%; with MDA-MB-435 melanoma, -61.2% (active); in the assay on SW-620 colon, 8.58% (active); in the assay on MCF7 breast, 16.2%; in the assay on HCT-116 colon, 17.7%. Moreover, in the assay on KM12 colon, the growth is 35%.
In the case of `Cc1c(Cl)cccc1NC(=O)CN1CCOCC1`, the growth in the assay on T-47D breast was 96.1%; in the assay with BT-549 breast, 97.4%; in the assay on MDA-MB-435 melanoma it was 98.7%; in the assay with SW-620 colon, 94.5%; in the assay on MCF7 breast, 98.1%; in the assay with HCT-116 colon it was 97%. The growth with KM12 colon was 97.3%.
As for `CN1CCN(CCCn2c(=O)c3sc4ncccc4c3n3nnc(-c4ccccc4)c23)CC1`, the growth in the assay with T-47D breast is -75.4% (active); with BT-549 breast, 50.1%; in the assay with MDA-MB-435 melanoma, -75.8% (active); in the assay on SW-620 colon it was -65.5% (active); in the assay with MCF7 breast, 5.32% (active); with HCT-116 colon it was -59.2% (active). Also, the growth in the assay with KM12 colon is 16.4%.
Consider `COc1ccc(-c2nc(-c3nc4ccc(C)cc4[nH]3)cc3c2[nH]c2ccccc23)cc1`, for which the growth is 32.7% with T-47D breast; 71.7% in the assay on BT-549 breast; 46% in the assay on MDA-MB-435 melanoma; 81.4% in the assay with SW-620 colon; 36.1% in the assay on MCF7 breast; 48.9% in the assay on HCC-2998 colon.
`O=c1oc2c(cc1-c1ccc(F)cc1)C(O)Oc1ccccc1-2` (configuration not stated): the growth in the assay on T-47D breast is 87.4%; with BT-549 breast it was 87.6%; in the assay with MDA-MB-435 melanoma, 3.53% (active); in the assay on SW-620 colon it was 45.4%; in the assay with MCF7 breast, 55.2%; in the assay on HCC-2998 colon it was 48.6%.
Regarding `COC(=O)c1cc2oc(/C=C3/SC(=S)N(N)C3=O)cc2n1Cc1ccccc1`, the growth was 75.6% with T-47D breast; 36.5% with BT-549 breast; 19.2% in the assay with MDA-MB-435 melanoma; -43.3% (active) with SW-620 colon; 21% with MCF7 breast; 80.2% in the assay on HCC-2998 colon. Besides, the growth with KM12 colon was 58.9%.
In the case of `Cc1ccccc1N1C(=O)c2cc(S(N)(=O)=O)c(Cl)cc2NC1C` (configuration not stated), the growth in the assay on T-47D breast is 104%; in the assay on BT-549 breast, 96.6%; in the assay with MDA-MB-435 melanoma, 112%; in the assay on SW-620 colon it was 108%; in the assay with MCF7 breast, 94.2%; in the assay on HCC-2998 colon, 107%. Further, the growth in the assay with KM12 colon is 108%.
On to `COc1ccc(-c2nn(-c3cccc(Cl)c3)cc2-c2c(C#N)c(=O)n3[nH]c(-c4ccc(C)cc4)nc3c2C#N)cc1`, for which the growth was 55.6% in the assay on T-47D breast; 43.4% in the assay on BT-549 breast; 10.8% with MDA-MB-435 melanoma; -21% (active) in the assay with SW-620 colon; 21.2% with MCF7 breast; 52.2% in the assay with HCC-2998 colon. The growth in the assay with KM12 colon was 55.1%.
As for `Cc1n[nH]c(C)c1N=Nc1cccc2c1C(=O)c1ccccc1C2=O`, the growth was 79.3% in the assay on T-47D breast; 100% with BT-549 breast; 107% with MDA-MB-435 melanoma; 84.6% with SW-620 colon; 81% with MCF7 breast; 96.1% with HCC-2998 colon. Moreover, the growth in the assay with KM12 colon is 99.5%.
With `COc1cc2c3c(n(C4CCNCC4)c(=O)c2cc1OC)-c1cc2c(cc1C3=O)OCO2`, the growth in the assay with T-47D breast was -51.1% (active); in the assay with BT-549 breast it was -58% (active); with MDA-MB-435 melanoma it was -44.1% (active); in the assay on SW-620 colon, -73.2% (active); with MCF7 breast, -53.8% (active); in the assay with HCC-2998 colon, -95% (active). In the assay on KM12 colon, the growth is -79.6% (active).
Consider `COc1ccc(/C=C2\CCCC3=C2N=C2SC(C)=CN2C3c2ccc(OC)cc2)cc1` (configuration not stated), for which the growth in the assay on T-47D breast was 108%; in the assay with BT-549 breast, 105%; in the assay with MDA-MB-435 melanoma, 90%; in the assay on SW-620 colon, 99.6%; with MCF7 breast it was 88.8%; in the assay on HCC-2998 colon, 111%. Further, the growth with KM12 colon was 108%.
`COc1ccc2nc3cc(Cl)ccc3c(N)c2c1`: the growth in the assay on T-47D breast was -82% (active); with BT-549 breast, -95.6% (active); in the assay on MDA-MB-435 melanoma, -74.2% (active); in the assay on SW-620 colon it was -70.2% (active); in the assay on HCT-116 colon, -99.2% (active); with HCC-2998 colon it was -99% (active). Besides, the growth in the assay on KM12 colon is -84.3% (active).
On to `NC(N)=N/N=C(\c1ccccc1)C(O)c1ccccc1` (configuration not stated), for which the growth is 89.9% in the assay with T-47D breast; 103% in the assay with BT-549 breast; 107% in the assay on MDA-MB-435 melanoma; 94.9% in the assay with MCF7 breast; 100% with HCT-116 colon; 100% in the assay with HCC-2998 colon. Further, in the assay with KM12 colon, the growth is 105%.
Regarding `O=C1/C(=C/c2cccc(F)c2)Cc2ccccc21`, the growth in the assay on T-47D breast is 103%; in the assay on BT-549 breast, 106%; in the assay with MDA-MB-435 melanoma it was 97.9%; with SW-620 colon, 102%; in the assay with MCF7 breast it was 25.1%; with HCC-2998 colon it was 97.1%. Further, the growth with KM12 colon was 98.7%.
As to `CCC(C)[C@H](NC(C)=O)C(=O)N[C@@H](CCCNC(=N)N)C(=O)N[C@@H](CCCCN)C(=O)N[C@@H](CC1CCC(O)CC1)C(=O)NC(C(=O)N[C@@H](CCSC)C(=O)N[C@@H](CCCNC(=N)N)C(=O)N[C@@]1(C)CCC/C=C\CCC[C@@](C)(C(=O)NC(C(=O)N[C@@H](CCC(=O)O)C(=O)N[C@@H](CC(C)C)C(=O)N[C@H](C(=O)N[C@@H](CCC(=O)O)C(N)=O)C(C)C)[C@@H](C)O)NC(=O)[C@H](CCC(N)=O)NC(=O)[C@H](CC(C)C)NC(=O)[C@H](CC(C)C)NC1=O)[C@@H](C)O` (some centres not stated), the growth was 78.9% in the assay on T-47D breast; 117% with BT-549 breast; 105% with MDA-MB-435 melanoma; 90.4% in the assay on SW-620 colon; 102% in the assay with MCF7 breast; 103% in the assay with HCC-2998 colon. In addition, in the assay with KM12 colon, the growth was 96.9%.
On to `O=C(CCl)Nc1ccc(Cc2ccc(NC(=O)CCl)cc2)cc1`, for which the growth in the assay on T-47D breast was 14.7%; with BT-549 breast, -23.5% (active); in the assay on MDA-MB-435 melanoma, 0.989% (active); with SW-620 colon, -21.8% (active); with MCF7 breast, 1.46% (active); in the assay on HCC-2998 colon, -14.9% (active). The growth in the assay on KM12 colon is 0.445% (active).
